# From PubChem BioAssay (EPA / NIEHS)
# Calls of active or inactive are those of the source. How the source made its calls: active means hit-call score of the fitted dose curve at least 0.9, where 1 is the maximum; inactive means score below 0.9.
# Columns and labels:
# [1] = BSK_hDFCGF_SRB: Viability Assessment in the BioMAP Diversity Plus: hDFCGF Assay (AID 2283061); conditions: primary human foreskin fibroblasts;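 further: cells exposed to compound for 24 h before the read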
# How it was run: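 Readout is SRB absorbance at 560 nm, reflecting total protein in parallel cultures of human foreskin fibroblasts harvested 24 h after chemical dosing. Activity was fitted bidirectionally relative to DMSO.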
# [2] = read-out: Monokine induced gamma interferon (MIG), CXCL9 (gene 4283); assay: BSK_hDFCGF_MIG: BioMAP Diversity Plus: hDFCGF Assay for Monokine induced gamma interferon (MIG) Biomarker Activity (AID 2283063); conditions: primary human foreskin fibroblasts; actives raise or lower the signal
# How it was run: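 Chemicals were added to primary human foreskin fibroblast cultures, which were sampled 24 h later. MIG levels were then quantified by ELISA and responses fitted in both directions relative to DMSO.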
# [3] = read-out: Matrix Metallopeptidase 1 (MMP1), MMP1 (gene 4312); assay: BSK_hDFCGF_MMP1: BioMAP Diversity Plus: hDFCGF Assay for Matrix Metallopeptidase 1 (MMP1) Biomarker Activity (AID 2283064); conditions: primary human foreskin fibroblasts; actives raise or lower the signal
# How it was run: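 Primary human foreskin fibroblasts in the hDFCGF system were dosed with test chemical, and MMP1 was measured by ELISA 24 h later. Values come from bidirectional curve fitting against the DMSO baseline.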
# [4] = read-out: Vascular cell adhesion molecule 1 (VCAM1), VCAM1 (gene 7412); assay: BSK_hDFCGF_VCAM1: BioMAP Diversity Plus: hDFCGF Assay for Vascular cell adhesion molecule 1 (VCAM1) Biomarker Activity (AID 2283065); conditions: primary human foreskin fibroblasts; actives raise or lower the signal;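 on AC50: VCAM-1 protein level quantified by ELISA after 24 h chemical exposure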
# How it was run: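 Human foreskin fibroblast primary cells, chemical exposure 24 h; VCAM-1 by ELISA; bidirectional fit, DMSO = negative control/baseline.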
# [5] = read-out: Plasminogen activator inhibitor-1 (PAI1), SERPINE1 (gene 5054); assay: BSK_hDFCGF_PAI1: BioMAP Diversity Plus: hDFCGF Assay for Plasminogen activator inhibitor-1 (PAI1) Biomarker Activity (AID 2283066); conditions: primary human foreskin fibroblasts; actives raise or lower the signal
# How it was run: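 Human foreskin fibroblasts in the hDFCGF system were dosed with compound for 24 h; PAI-1 was quantified by ELISA. Bidirectional curve fitting used DMSO as negative control and baseline.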
# [6] = read-out: Intercellular Adhesion Molecule 1 (ICAM1), ICAM1 (gene 3383); assay: BSK_KF3CT_ICAM1: BioMAP Diversity Plus: KF3CT Assay for Intercellular Adhesion Molecule 1 (ICAM1) Biomarker Activity (AID 2283067); conditions: primary human keratinocytes with fibroblasts; actives raise or lower the signal
# How it was run: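 ICAM-1 levels are measured by ELISA 24 h after dosing a primary human co-culture of keratinocytes and foreskin fibroblasts. Activity in either direction is fitted relative to DMSO vehicle.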
# [7] = read-out: Interferon-gamma inducible Protein 10 (IP10), CXCL10 (gene 3627); assay: BSK_KF3CT_IP10: BioMAP Diversity Plus: KF3CT Assay for Interferon-gamma inducible Protein 10 (IP10) Biomarker Activity (AID 2283068); conditions: primary human keratinocytes with fibroblasts; actives raise or lower the signal
# How it was run: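 In a primary skin co-culture of keratinocytes and fibroblasts, IP-10 is quantified by ELISA at 24 h after dosing. SRB staining of parallel wells monitors overt toxicity. Curves are fitted both directions against DMSO.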
# [8] = BSK_KF3CT_SRB: Viability Assessment in the BioMAP Diversity Plus: KF3CT Assay (AID 2283069); conditions: primary human keratinocytes with fibroblasts;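 further: total protein by sulforhodamine B staining as a cytotoxicity measure; read 24 h after compound addition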
# How it was run: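 Human primary keratinocyte plus foreskin fibroblast co-culture exposed to chemicals for 24 h. Total protein measured by 0.1% sulforhodamine B staining after 10% TCA fixation, read at 560 nm; bidirectional fitting versus DMSO baseline.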
# [9] = read-out: Interleukin-1 alpha (IL1a), IL1A (gene 3552); assay: BSK_KF3CT_IL1a: BioMAP Diversity Plus: KF3CT Assay for Interleukin-1 alpha (IL1a) Biomarker Activity (AID 2283070); conditions: primary human keratinocytes with fibroblasts; actives raise or lower the signal
# How it was run: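 Human keratinocyte plus foreskin fibroblast primary co-culture, sampled 24 h after chemical dosing. IL-1a measured by ELISA; responses fitted bidirectionally against DMSO baseline (negative control), so gain or loss of signal both count.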
# [10] = read-out: TIMP metallopeptidase inhibitor 2 (TIMP2), TIMP2 (gene 7077); assay: BSK_KF3CT_TIMP2: BioMAP Diversity Plus: KF3CT Assay for TIMP metallopeptidase inhibitor 2 (TIMP2) Biomarker Activity (AID 2283071); conditions: primary human keratinocytes with fibroblasts; actives raise or lower the signal
# How it was run: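 Human primary keratinocyte/foreskin fibroblast co-culture dosed with chemical and sampled at 24 h. TIMP-2 levels quantified by ELISA; bidirectional fitting against DMSO negative control as baseline.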
# [11] = read-out: Transforming growth factor beta 1 (TGFb1), TGFB1 (gene 7040); assay: BSK_KF3CT_TGFb1: BioMAP Diversity Plus: KF3CT Assay for Transforming growth factor beta 1 (TGFb1) Biomarker Activity (AID 2283072); conditions: primary human keratinocytes with fibroblasts; actives raise or lower the signal
# How it was run: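 Human keratinocyte plus foreskin fibroblast primary co-culture, dosed with chemical for 24 h. TGF-b1 quantified by ELISA. Activity fitted bidirectionally against DMSO negative control as baseline.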
# [12] = read-out: C-C motif chemokine 2 (Homo sapiens) (UniProt P13500); assay: BSK_KF3CT_MCP1: BioMAP Diversity Plus: KF3CT Assay for Monocyte Chemoattractant Protein 1 (MCP1/CCL2) Biomarker Activity (AID 2283073); conditions: primary human keratinocytes with fibroblasts; actives raise or lower the signal
# How it was run: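 ELISA readout of MCP-1 after 24 h chemical dosing of a human skin primary co-culture of keratinocytes and foreskin fibroblasts. Activity was fitted in both directions against DMSO.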
# [13] = read-out: Matrix Metallopeptidase 9 (MMP9), MMP9 (gene 4318); assay: BSK_KF3CT_MMP9: BioMAP Diversity Plus: KF3CT Assay for Matrix Metallopeptidase 9 (MMP9) Biomarker Activity (AID 2283074); conditions: primary human keratinocytes with fibroblasts; actives raise or lower the signal;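 on AC50: MMP9 protein level quantified by ELISA in the co-culture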
# How it was run: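 Keratinocyte plus foreskin fibroblast human primary skin co-culture was dosed with chemical and MMP-9 was quantified by ELISA 24 h later. Bidirectional curve fitting used DMSO as negative control and activity baseline.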
# [14] = read-out: urokinase plasminogen activator (uPA), PLAU (gene 5328); assay: BSK_KF3CT_uPA: BioMAP Diversity Plus: KF3CT Assay for urokinase plasminogen activator (uPA) Biomarker Activity (AID 2283075); conditions: primary human keratinocytes with fibroblasts; actives raise or lower the signal
# How it was run: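 Human keratinocyte plus foreskin fibroblast primary co-culture exposed to chemical for 24 h. uPA levels were quantified by ELISA, and activity was fitted bidirectionally against a DMSO negative-control baseline.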
# CD40, CD40 (gene 958) = assay: BSK_LPS_CD40: BioMAP Diversity Plus: LPS Assay for CD40 Biomarker Activity (AID 2283076); conditions: primary human HUVEC with PBMC; actives raise or lower the signal
# How it was run: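 Cells were dosed, incubated 24 h, then assayed for CD40 by ELISA. Gain or loss of signal was analysed relative to DMSO controls. The culture paired human umbilical vein endothelium with peripheral blood mononuclear cells.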
# [15] = read-out: E-selectin (Homo sapiens) (UniProt P16581); assay: BSK_LPS_Eselectin: BioMAP Diversity Plus: LPS Assay for Eselectin Biomarker Activity (AID 2283077); conditions: primary human HUVEC with PBMC; actives raise or lower the signal
# How it was run: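 Primary human vascular co-culture (endothelium plus PBMC) was dosed with chemical, then E-selectin quantified by ELISA at 24 h. Endpoint values derive from bidirectional curve fitting relative to DMSO.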
# [16] = read-out: Interleukin-8 (IL8), CXCL8 (gene 3576); assay: BSK_LPS_IL8: BioMAP Diversity Plus: LPS Assay for Interleukin-8 (IL8) Biomarker Activity (AID 2283078); conditions: primary human HUVEC with PBMC; actives raise or lower the signal
# How it was run: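 Readout is IL-8 by ELISA, taken 24 h after compounds were added to LPS-stimulated endothelial/PBMC co-cultures. Both increases and decreases relative to DMSO control were scored through bidirectional fitting.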
# [17] = BSK_LPS_SRB: Viability Assessment in the BioMAP Diversity Plus: LPS Assay (AID 2283079); conditions: primary human HUVEC with PBMC;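 further: total protein by sulforhodamine B absorbance as a cytotoxicity measure; measured one day after compound addition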
# How it was run: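 Readout is SRB absorbance at 560 nm (0.1% stain, TCA-fixed parallel cultures) as a total-protein cytotoxicity measure. Cells: primary human umbilical vein endothelium plus peripheral blood mononuclear cells, 24 h after chemical exposure; DMSO served as baseline.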
# [18] = read-out: Interleukin-1 alpha (IL1a), IL1A (gene 3552); assay: BSK_LPS_IL1a: BioMAP Diversity Plus: LPS Assay for Interleukin-1 alpha (IL1a) Biomarker Activity (AID 2283080); conditions: primary human HUVEC with PBMC; actives raise or lower the signal
# How it was run: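 ELISA read-out of IL-1 alpha from a human primary vascular co-culture (endothelium plus PBMC) under LPS, sampled 24 hours post-dosing. Activity was fitted in both directions relative to DMSO controls.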
# Chain of E-selectin (Homo sapiens) (P16581 whole entry, looked up): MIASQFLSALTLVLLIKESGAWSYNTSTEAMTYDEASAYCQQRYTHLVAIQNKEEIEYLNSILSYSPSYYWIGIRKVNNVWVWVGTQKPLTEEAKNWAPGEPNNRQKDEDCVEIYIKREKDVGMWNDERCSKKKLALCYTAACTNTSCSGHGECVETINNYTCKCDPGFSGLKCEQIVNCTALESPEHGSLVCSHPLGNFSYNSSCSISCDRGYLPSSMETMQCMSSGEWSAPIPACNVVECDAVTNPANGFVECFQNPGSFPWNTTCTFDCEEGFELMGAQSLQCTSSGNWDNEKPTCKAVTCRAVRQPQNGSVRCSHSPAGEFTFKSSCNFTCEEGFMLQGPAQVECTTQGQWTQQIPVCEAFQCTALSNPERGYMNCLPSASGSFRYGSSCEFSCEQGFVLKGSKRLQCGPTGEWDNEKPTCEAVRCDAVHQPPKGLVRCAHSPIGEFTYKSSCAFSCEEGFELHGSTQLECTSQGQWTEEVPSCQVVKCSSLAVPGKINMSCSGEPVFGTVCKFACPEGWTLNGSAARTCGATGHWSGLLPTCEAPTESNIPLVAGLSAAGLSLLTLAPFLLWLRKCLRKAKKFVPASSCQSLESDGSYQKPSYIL
structure (smiles),measurement,setting,value
C[C@]12CC[C@H]3C(=CCc4cc(O)ccc43)[C@@H]1CCC2=O,outcome,[1],inactive
same,outcome,[2],inactive
same,outcome,[3],inactive
same,outcome,[4],inactive
same,outcome,[5],inactive
same,outcome,[6],inactive
same,outcome,[7],inactive
same,outcome,[8],inactive
same,outcome,[9],inactive
same,outcome,[10],inactive
same,outcome,[11],inactive
same,outcome,[12],inactive
same,outcome,[13],inactive
same,outcome,[14],inactive
same,outcome,"CD40, CD40 (gene 958)",inactive
same,outcome,[15],inactive
same,outcome,[16],inactive
same,outcome,[17],inactive
O=C1c2c(O)ccc(Nc3ccc(CCO)cc3)c2C(=O)c2c([N+](=O)[O-])ccc(O)c21,AC50,[1],20 µM (active)
same,AC50,[2],29.5 µM (active)
same,outcome,[3],inactive
same,AC50,[4],9.03 µM (active)
same,outcome,[5],inactive
same,AC50,[6],15.2 µM (active)
same,AC50,[7],27 µM (active)
same,outcome,[8],inactive
same,outcome,[9],inactive
same,AC50,[10],0.54 µM (active)
same,outcome,[11],inactive
same,outcome,[12],inactive
same,AC50,[13],20 µM (active)
same,outcome,[14],inactive
same,AC50,"CD40, CD40 (gene 958)",8.34 µM (active)
same,AC50,[15],20 µM (active)
same,outcome,[16],inactive
same,AC50,[17],3.97 µM (active)
same,outcome,[18],inactive
O=C1C=CC(=O)N1c1ccc(Cc2ccc(N3C(=O)C=CC3=O)cc2)cc1,AC50,[1],1.91 µM (active)
same,AC50,[2],3.48 µM (active)
same,AC50,[3],1.99 µM (active)
same,AC50,[4],1.5 µM (active)
same,AC50,[5],2.48 µM (active)
same,AC50,[6],3.64 µM (active)
same,AC50,[7],6.7 µM (active)
same,AC50,[8],1.97 µM (active)
same,AC50,[9],2.69 µM (active)
same,AC50,[10],2.2 µM (active)
same,AC50,[11],3.46 µM (active)
same,AC50,[12],1.99 µM (active)
same,AC50,[13],5.44 µM (active)
same,AC50,[14],5.55 µM (active)
same,AC50,[15],12.4 µM (active)
same,AC50,[16],20 µM (active)
same,AC50,[17],14.6 µM (active)
same,AC50,[18],8.38 µM (active)
CCOC(C=C(C)CCC=C(C)C)OCC,AC50,[1],33.2 µM (active)
same,AC50,[2],27.3 µM (active)
same,AC50,[3],32.4 µM (active)
same,AC50,[4],20 µM (active)
same,AC50,[5],20 µM (active)
same,outcome,[6],inactive
same,AC50,[7],34.5 µM (active)
same,AC50,[8],34.8 µM (active)
same,AC50,[9],26 µM (active)
same,AC50,[10],31.2 µM (active)
same,AC50,[11],3.97 µM (active)
same,AC50,[13],20 µM (active)
same,AC50,[14],3.97 µM (active)
same,AC50,[15],35 µM (active)
same,outcome,[16],inactive
same,AC50,[17],31.9 µM (active)
same,AC50,[18],32.9 µM (active)
NC(=O)C(F)(F)C(F)(F)C(F)(F)F,outcome,[1],inactive
same,outcome,[2],inactive
same,outcome,[3],inactive
same,outcome,[4],inactive
same,outcome,[5],inactive
same,outcome,[6],inactive
same,outcome,[7],inactive
same,outcome,[8],inactive
same,outcome,[9],inactive
same,outcome,[10],inactive
same,outcome,[12],inactive
same,outcome,[13],inactive
same,outcome,[14],inactive
same,outcome,[15],inactive
same,outcome,[16],inactive
same,outcome,[17],inactive
NCC(F)(F)C(F)(F)C(F)(F)C(F)(F)C(F)(F)C(F)(F)F,outcome,[1],inactive
same,outcome,[2],inactive
same,outcome,[3],inactive
same,outcome,[4],inactive
same,outcome,[5],inactive
same,outcome,[6],inactive
same,outcome,[7],inactive
same,outcome,[8],inactive
same,outcome,[9],inactive
same,outcome,[10],inactive
same,outcome,[12],inactive
same,outcome,[13],inactive
same,outcome,[14],inactive
same,outcome,[15],inactive
same,outcome,[16],inactive
same,outcome,[17],inactive
CCN(CC)c1ccc(C=O)c(O)c1,outcome,[1],inactive
same,outcome,[2],inactive
same,outcome,[3],inactive
same,outcome,[4],inactive
same,outcome,[5],inactive
same,outcome,[6],inactive
same,outcome,[7],inactive
same,outcome,[8],inactive
same,outcome,[9],inactive
same,outcome,[10],inactive
same,outcome,[11],inactive
same,outcome,[12],inactive
same,outcome,[13],inactive
same,outcome,[14],inactive
same,outcome,"CD40, CD40 (gene 958)",inactive
same,outcome,[15],inactive
same,outcome,[16],inactive
same,outcome,[17],inactive
same,outcome,[18],inactive
CC1=CC2C3C=CC(C3)C2C1C (configuration not stated),outcome,[1],inactive
same,outcome,[2],inactive
same,outcome,[3],inactive
same,outcome,[4],inactive
same,outcome,[5],inactive
same,outcome,[6],inactive
same,outcome,[7],inactive
same,outcome,[8],inactive
same,outcome,[9],inactive
same,outcome,[10],inactive
same,outcome,[11],inactive
same,outcome,[12],inactive
same,outcome,[13],inactive
same,outcome,[14],inactive
same,outcome,"CD40, CD40 (gene 958)",inactive
same,outcome,[15],inactive
same,outcome,[16],inactive
same,outcome,[17],inactive
same,outcome,[18],inactive
